Results published in PubChem BioAssay (Tox21).
Results filed as inconclusive are left out. Calls of active or inactive are those of the source. Calls come from the whole dose curve; as a rule, active = well fitted activation curve with a large enough effect in the repeat runs; inconclusive = weak or mixed curves; inactive = no such curve, though single readings can be large or run the other way.

Assay: qHTS assay for small molecules that induce genotoxicity in human embryonic kidney cells expressing luciferase-tagged ATAD5 (AID 651632); note: nearly all actives have a fitted effect of over 15% in size
Conditions: HEK293T ATAD5-luciferase induction, 16 h; series mostly up to 83.3 µM; activation: at the top concentration
Excerpt: U.S. Tox21 Program National Center for Advancing Translational Sciences [NCATS] NIH Chemical Genomics Center [NCGC] U.S. Environmental Protection Agency [EPA] National Institutes of Environmental Health Sciences [NIEHS] National Toxicology Program [NTP] U.S. Food and Drug Administration [FDA] Tox21 Assay Overview: As cancer cells divide rapidly and during every cell division they need to duplicate their genome by DNA replication. The failure to do so results in the cancer cell death. Based on this concept, many chemotherapeutic agents were developed but have limitations such as low efficacy and severe side effects etc. A new cell based assay was developed to find the compounds that effectively block DNA replication either by directly damaging DNA or by inhibiting other cellular mechanisms. Enhanced Level of Genome Instability Gene 1 (ELG1; human ATAD5) protein levels increase in response to various types of DNA damage. Using a luciferase reporter-gene tagged with ATAD5, a cell-based assay [developed by Kyungjae Myung, NHGRI, NIH] was used to measure the induction of ATAD5 in human embryonic kidney cells (HEK293T). So, increase in luciferase activity can be used to identify the compounds that cause genetic stress.
Tox21 Assay Protocol Summary: For genotoxicity screening, 2,000 cells in 5 uL/well were dispensed into white, solid-bottom 1536-well plates using a Multidrop Combi (Thermo Scientific) dispenser. Following transfer of 23 nL compound or DMSO vehicle by a pin tool, the plates were incubated 16 hr at 37C and 5% CO2. 5 ul Amplite (AAT Bioquest, Inc.) was then added to each plate and following 30 min incubation at room temperature, luciferase activity was quantified on a ViewLux CCD-based plate reader.
% is set by controls: 0 for no effect and ±100 for the full control effect; potency is the fitted concentration of half-maximal effect.

Row | Compound | activation | Potency
1 | NC1=NC(=O)N2CC12 (stereo not given) | 2.93% (inactive) | –
2 | C[C@@H]1[C@@H]2Cc3ccc(O)cc3[C@@]1(C)CCN2CC1CC1 | 1.26% (inactive) | –
3 | C[C@]12C[C@H]3S[C@H]3C[C@@H]1CC[C@@H]1[C@@H]2CC[C@]2(C)[C@@H](O)CC[C@@H]12 | 2% [at 39.1 µM] (inactive) | –
4 | C[N+]1([O-])[C@@H]2CC[C@H]1CC(OC(=O)C(CO)c1ccccc1)C2 (stereo not given in full) | – | inactive
5 | O=C(Nc1ccccc1-c1ccc(Cl)cc1)c1cccnc1Cl | -7.71% [at 95.3 µM] (inactive) | –
6 | Oc1ccc2c3c1O[C@H]1[C@@H](O)CC[C@@]4(O)[C@@H](C2)N(CC2CCC2)CC[C@]314 | -3.69% (inactive) | –
7 | CCCCCN(C)CCC(O)(P(=O)(O)O)P(=O)(O)O | 2.73% (inactive) | –
8 | COC1=CC=C2[C@H]3Cc4ccc(OC)c5c4[C@@]2(CCN3C)[C@H]1O5 | – | inactive
9 | CN1CCCC(=C(c2cccs2)c2cccs2)C1 | -4.73% (inactive) | –
10 | O=C(OCCN1CCCCC1)C(O)(c1ccccc1)c1ccccc1 | -2.16% (inactive) | –
11 | COc1ccc(C(c2ccc(OC)cc2)C(Cl)(Cl)Cl)cc1 | -7.72% (inactive) | –
12 | C#CCN1CC(=O)N(COC(=O)C2C(C=C(C)C)C2(C)C)C1=O (stereo not given) | -2.18% (inactive) | –
13 | Cc1ccccc1-n1c(CF)nc2ccc(N)cc2c1=O | 1.4% (inactive) | –
14 | CC(=O)OC1CN2CCC1CC2 (stereo not given) | 1.78% (inactive) | –
15 | CNc1ccc(C(=O)CC(O)CCC(C)C2OC(=O)CC(O)CC(=O)CC(O)CC(O)CC(O)CC(O)CC3(O)CC(O)C(C(=O)OC)C(CC(O[C@@H]4O[C@H](C)[C@@H](O)[C@H](N)[C@@H]4O)/C=C/C=C/C=C/C=C/C=C/C=C/C=C/C2C)O3)cc1 (stereo not given in full) | -3.12% (inactive) | –
16 | COC(COC(N)=O)C1=C(N2CC2)C(=O)C(C)=C(N2CC2)C1=O (stereo not given) | -2.75% (inactive) | –
17 | CCON=O | 4.6% (inactive) | –
18 | CC(C)[C@@]1(NC(=O)[C@@H]2C[C@@H]3c4cccc5[nH]cc(c45)C[C@H]3N(C)C2)O[C@@]2(O)[C@@H]3CCCN3C(=O)[C@H](Cc3ccccc3)N2C1=O | – | inactive
19 | CN1[C@@H]2CC[C@H]1CC(OC1c3ccccc3CCc3ccccc31)C2 (stereo not given in full) | -5.79% [at 39.1 µM] (inactive) | –
20 | COc1cc(C[C@H](C)N)c(OC)cc1C | -1.24% [at 95.3 µM] (inactive) | –

Row | Compound | activation | Potency
21 | CCCCCCC(=O)O[C@H]1CC[C@H]2[C@@H]3CC[C@H]4CC(=O)C=C(C)[C@]4(C)[C@H]3CC[C@]12C | 1.99% (inactive) | –
22 | CCC/C=C/C=C/C(=O)O[C@H]1/C(=C/C(=O)OC)C[C@H]2C[C@H]([C@@H](C)O)OC(=O)C[C@H](O)C[C@@H]3C[C@H](OC(C)=O)C(C)(C)[C@](O)(C[C@@H]4C/C(=C/C(=O)OC)C[C@H](/C=C/C(C)(C)[C@]1(O)O2)O4)O3 | – | 4.7 nM (active)
23 | C[C@]12CCC(=O)C=C1C=C[C@@H]1[C@@H]2CC[C@@]2(C)[C@H]1CC[C@@]2(O)CCC(=O)O | 3.42% [at 39.1 µM] (inactive) | –
24 | C[N+]1(C)CCCCC1COC(=O)C(O)(c1ccccc1)c1ccccc1 (stereo not given) | 2.61% (inactive) | –
25 | COc1ccc(OC)c(C[C@H](C)N)c1 | -0.327% [at 95.3 µM] (inactive) | –
26 | CCN(CC)CCO[C@H]1CC[C@@]2(C)C(=CC[C@@H]3[C@@H]2CC[C@]2(C)C(=O)CC[C@@H]32)C1 | -3.99% (inactive) | –
27 | O[C@H]1[C@H]2[C@H](O)CCCN2C[C@H]1O | -2.22% (inactive) | –
28 | CCCCC[C@@H](O)C1C(=O)OC(C)[C@H](O)/C=C/C=C/C=C/C=C/C=C(\C)C(O)C(O)C(O)C[C@H](O)C[C@H](O)C[C@H](O)C[C@H](O)C[C@@H]1O (stereo not given in full) | – | inactive
29 | C[C@@H]1[C@H](O)[C@@H](C)/C=C/C=C/CC/C=C/C=C/C=C/C=C/[C@H](O[C@H]2O[C@@H](C)[C@H](O)[C@@H](N)[C@H]2O)CC2O[C@](O)(C[C@@H](O)[C@H](O)CC[C@@H](O)C[C@@H](O)C[C@@H](O)CC(=O)O[C@H]1C)C[C@H](O)[C@H]2C(=O)O | 3.75% (inactive) | –
30 | CCC1(CC)C(=O)NC(=O)N(C)C1=O | -3.26% (inactive) | –
31 | O=C(NC(=O)c1c(F)cccc1F)Nc1ccc(Cl)c(Oc2ncc(C(F)(F)F)cc2Cl)c1 | 1.59% (inactive) | –
32 | CN[C@@H](C)Cc1ccccc1 | 3.64% (inactive) | –
33 | CN1C(=O)CC(=O)N(c2ccccc2)c2cc(Cl)ccc21 | 5.26% (inactive) | –
34 | CN[C@@H]1C[C@@H](c2ccc(Cl)c(Cl)c2)c2ccccc21 | -6.22% (inactive) | –
35 | CCCCNC(C)(C)[P+](=O)O | 2.17% (inactive) | –
36 | CC1(C)[C@H](C=C(Cl)Cl)[C@H]1C(=O)OCc1c(F)c(F)cc(F)c1F | 2.82% (inactive) | –
37 | Cc1nnc2n1-c1sc(CCc3ccc(CC(C)C)cc3)cc1C(c1ccccc1Cl)=NC2C (stereo not given) | -6.88% (inactive) | –
38 | CCN(CC)C(=O)N[C@H]1C[C@@H]2c3cccc4[nH]cc(c34)C[C@H]2N(C)C1 | -2.74% (inactive) | –
39 | COC(=O)[C@@H]1[C@H]2CC[C@@H](C[C@H]1OC(=O)c1ccccc1)N2C | 1.1% (inactive) | –
40 | CC(C)[C@H]1C(=O)N2CCC[C@H]2[C@]2(O)O[C@](NC(=O)[C@@H]3C[C@@H]4c5cccc6[nH]cc(c56)C[C@H]4N(C)C3)(C(C)C)C(=O)N12 | -5.41% (inactive) | –
